Results filed as inconclusive are left out. Calls of active or inactive are those of the source. The calls were made as follows: active = hit-call score of the fitted dose curve at least 0.9, where 1 is the maximum; inconclusive = response in the unintended direction; inactive = score below 0.9.

The experiment can be described thus: ACEA_AR_antagonist_AUC_viability: ACEA Biosciences xCELLigence Real-Time Cell Analysis on Androgen Receptor Antagonism for Viability (AID 2283776).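 Also: 22Rv1 human prostate cancer cells growing on impedance electrode plates; area under impedance growth curve at 80 h after dosing as viability; hits lower the growth signal relative to DMSO meaning cytotoxicity.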 The gist of the method: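 Real-time electrical impedance tracks 22Rv1 proliferation after continuous compound exposure (top 100 uM final, 1:4 steps, 8 concentrations). The 80 h area-under-curve serves as the cytotoxicity readout relative to DMSO.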
`CC(C)CCCCCCCOC(=O)CCCCC(=O)OCCCCCCCC(C)C`: the result was inactive.
Broadly, the AC50 is the midpoint of the concentration-response curve, whichever way the signal moves. With `O=P(OC(CCl)CCl)(OC(CCl)CCl)OC(CCl)CCl`, the AC50 was 29.8 µM (active).
As to `CC1=CC(=O)CC(C)(C)C1`, the molecule was classed as inactive.
Turning to `CC(C)=CCC/C(C)=C/CO`, the AC50 is 25.6 µM (active).
`COc1ccc(/C=C/S(=O)(=O)NC(=O)c2ccc(C)cc2Cl)cc1`: the AC50 is 22.7 µM (active).
Take `O=C(O)CCN(C1(C(=O)NO)CCCC1)S(=O)(=O)c1ccc(Oc2ccc(F)cc2)cc1`: the result was inactive.
Same read-out and setting: the result for `O=C1CCC(N2C(=O)c3ccccc3C2=O)C(=O)N1` (configuration not stated) reads “inactive”.
As to `COCCOc1cc2cc(C(=O)NC3CCN(C(C)C)CC3)n(CC(=O)Nc3ccc(Cl)cn3)c2cn1`, the AC50 is 45 µM (active).
As to `CCOC(=O)COc1ccc2c(c1)CC(NCC(O)c1cccc(Cl)c1)CC2` (configuration not stated), the AC50 was 24.1 µM (active).
`CC(=O)c1ccc2c(c1)[C@H](NC(=O)c1ccc(F)cc1)[C@@H](O)C(C)(C)O2`: the outcome was inactive.
Turning to `CC(O)CN(CCN(CC(C)O)CC(C)O)CC(C)O` (configuration not stated), the call was inactive.
As for `CC/C(=C\C(=N/O)C(N)=O)C(C)[N+](=O)[O-]` (configuration not stated), the AC50 is 74.2 µM (active).
Turning to `CC(=O)OCCC(C)C`, the result was inactive.
Same read-out and setting: the result for `CCCCCCCCO` reads “inactive”.
On the same count and under the same terms, the result for `COC(=O)CC(=O)OC` reads “inactive”; that for `CCNc1ccccc1`, “inactive”; that for `O=C1OC(=O)C2C3C=CC(C3)C12` (configuration not stated), “inactive”.
As for `CN(C)c1ccc(Cc2ccc(N(C)C)cc2)cc1`, the AC50 is 50 µM (active).
On the same count and under the same terms, with `Cc1c(-c2cccnc2)c2ccccc2n1CCCCC(=O)O` the figure was 22.8 µM (active).
Consider `C=CC(=C)CCC=C(C)C`, for which the call was inactive.
Still for that read-out and setting: with `O=C1CCCCCN1` the entry was “inactive”.
`O=C(NS(=O)(=O)/C=C/c1ccccc1)c1ccc(F)cc1Cl`: the AC50 was 13.1 µM (active).

The record behind these values is PubChem BioAssay (EPA / NIEHS).
